The results in this text go back to PubChem BioAssay (NCATS).

A short description of experiment [1]: qHTS for Inhibitors of Cell Surface uPA Generation: Validation Assay (AID 493164).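 Further: RAW 264.7 macrophage cells exposed to compound for 18 h.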 An outline of the steps:
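RAW 264.7, 4000 cells/well, o/n plating; cpd 7-pt 1:5 dilution 2.45 nM–38.3 uM final; 18 h, 37 C/5% CO2; ATP-Lite, 5 s luminescence exposure.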
In general terms: In qHTS, concentration-response curves come from the screen itself.

For experiment [2], the target named is Galactokinase (Homo sapiens) (UniProt P51570). Description: qHTS Validation Assay for Inhibitors of Human Galactokinase (GALK) (AID 493189). The method, boiled down:
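Compounds were pin-transferred into ATP buffer, then GALK-galactose mix was added (final 5 nM enzyme, 100 uM galactose, 35 uM ATP). After 1 h at room temperature, remaining ATP was measured luminescently.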

Experiment [3] can be described thus: Validation screen for small molecules that induce DNA re-replication in SW480 colon adenocarcinoma cells (AID 504364). The method, boiled down:
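Cells are treated 48 hr with test compound, stained 40 min with Hoechst at 37 C, and scanned for nuclear fluorescence; compounds inducing re-replication increase nuclei with elevated intensity.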

Experiment [4] concerns the target Peptidyl-prolyl cis-trans isomerase NIMA-interacting 1 (Homo sapiens) (UniProt Q13526). Briefly: qHTS Validation Assay to Find Inhibitors of Pin1 (AID 504536; active means well fitted inhibition curve with a large enough effect in the polarisation, with a control signal flat, not every such curve was filed as active; the % refers to the polarisation). An outline of the steps:
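Fluorescence polarization competition: compounds (titration) displace HiFluor-488-labeled Pin1-1b peptide from Pin1 (0.3 uM final) in pH 7.5 HEPES buffer with DTT, 10 min at room temperature; %Activity normalized to no-enzyme wells, curves fitted.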

The target in experiment [5] is Phosphoglycerate kinase, glycosomal (Trypanosoma brucei brucei) (UniProt P07378). Briefly: qHTS Validation Assay to Find Inhibitors of Phosphoglycerate Kinase (AID 504547). Further: potency means the concentration at half of the fitted maximal effect. An outline of the steps: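 PGK activity was coupled to GAPDH (100nM final), which generates the unstable substrate 1,3-bisphosphoglycerate in-well. Reactions ran 60 minutes at room temperature in 100mM TEA pH 7.6, 5mM MgCl2, 0.01% Tween-20, then Kinase-Glo Plus luminescence was read.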

Experiment [6] has as its target phosphoglycerate mutase (Leishmania major) (UniProt Q4Q090). Description: qHTS Validation Assay to Find Inhibitors of Phosphoglycerate Mutase (AID 504548).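 Further: end-point luminescence from Kinase-GloPlus after the PGAM reaction; series mostly up to about 58 µM.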 The following applies: Potency: inhibition qHTS. The method, boiled down:
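Inhibition of L. major PGAM was assessed by Kinase-GloPlus luminescence following a 45-minute room-temperature reaction with enzyme at 1.25nM final.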

Experiment [7] deals with Ubiquitin carboxyl-terminal hydrolase 1 (Homo sapiens) (UniProt O94782). Description: Inhibitors of USP1/UAF1: Pilot qHTS (AID 504865). Further: nearly all actives have a fitted effect of over 35% in size. Further: potency means the concentration at half of the fitted maximal effect. An outline of the steps:
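Kinetic fluorescence assay: 1nM USP1/UAF1, 15 min compound preincubation, then 150nM Ub-Rho; 480/540 nm.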

A short description of experiment [8]: qHTS for Inhibitors of ATXN expression: Validation of Cytotoxic Assay (AID 588349).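 Further: cells exposed to compound for 72 hr.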 An outline of the steps:
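HEK293, compound dose series, 72 hr / 37 degrees C; viability via CellTiter Glo (intracellular ATP).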

Experiment [9] is described as follows: qHTS for Inhibitors of ATXN expression: Validation (AID 588378). Further: nearly all actives have a fitted effect of over 75% in size. Further: potency means the concentration at half of the fitted maximal effect. The method, boiled down: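 Validation of ATXN2 expression inhibitors uses a cell-based luciferase fusion reporter in HEK293 cells, with 24 h compound exposure and paired viability (fluorescence) and reporter (luminescence) end-point reads.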
Experiment [10] deals with DNA dC->dU-editing enzyme APOBEC-3G (Homo sapiens) (UniProt Q9HC16). Briefly: qHTS for inhibitors of Vif-A3G interactions: Validation (AID 588379). The method, boiled down: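 HeLa cells stably expressing Vif and A3G-eYFP, 700 cells/well, incubated overnight at 37 deg C, then exposed to compound overnight at 37 deg C. Inhibition of Vif-mediated degradation read as increased yellow fluorescence (Ex 488/Em 500-530) by laser-scanning cytometry.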

The structures appear in SMILES notation. Results filed as inconclusive are left out. Active and inactive are the calls of the source. Unless noted, the call rests on the fitted dose curve; in most records, active means well fitted curve in the direction sought with a large enough effect; inconclusive means small, poorly fitted or top-dose-only effect, or another doubt; inactive means no such curve, though single readings can be large; an effect the other way counts as inactive or inconclusive.

Chain of Phosphoglycerate kinase, glycosomal (Trypanosoma brucei brucei) (P07378 whole entry, looked up): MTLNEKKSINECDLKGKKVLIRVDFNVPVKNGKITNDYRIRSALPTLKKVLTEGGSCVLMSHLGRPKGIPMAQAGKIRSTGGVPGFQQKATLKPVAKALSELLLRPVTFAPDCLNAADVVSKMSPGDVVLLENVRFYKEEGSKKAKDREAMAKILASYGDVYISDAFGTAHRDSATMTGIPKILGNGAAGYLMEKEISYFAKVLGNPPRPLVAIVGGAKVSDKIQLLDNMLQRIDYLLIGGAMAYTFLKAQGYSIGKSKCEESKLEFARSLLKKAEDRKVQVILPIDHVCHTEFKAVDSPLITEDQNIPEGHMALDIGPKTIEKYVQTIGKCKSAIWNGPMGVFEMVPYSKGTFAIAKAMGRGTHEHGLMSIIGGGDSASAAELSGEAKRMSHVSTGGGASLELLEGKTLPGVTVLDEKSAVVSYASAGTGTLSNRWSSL
Chain of DNA dC->dU-editing enzyme APOBEC-3G (Homo sapiens) (Q9HC16 whole entry, looked up): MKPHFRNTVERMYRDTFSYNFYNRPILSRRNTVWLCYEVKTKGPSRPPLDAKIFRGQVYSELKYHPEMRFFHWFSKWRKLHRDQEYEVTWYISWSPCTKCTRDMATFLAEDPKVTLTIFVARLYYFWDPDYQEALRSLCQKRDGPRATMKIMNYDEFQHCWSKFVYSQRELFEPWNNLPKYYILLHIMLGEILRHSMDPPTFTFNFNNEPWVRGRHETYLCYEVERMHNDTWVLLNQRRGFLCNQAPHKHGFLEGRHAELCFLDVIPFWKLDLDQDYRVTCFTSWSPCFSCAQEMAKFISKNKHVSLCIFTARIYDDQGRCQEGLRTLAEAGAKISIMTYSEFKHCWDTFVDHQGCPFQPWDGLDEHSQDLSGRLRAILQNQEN
Chain of Ubiquitin carboxyl-terminal hydrolase 1 (Homo sapiens) (O94782 whole entry, looked up): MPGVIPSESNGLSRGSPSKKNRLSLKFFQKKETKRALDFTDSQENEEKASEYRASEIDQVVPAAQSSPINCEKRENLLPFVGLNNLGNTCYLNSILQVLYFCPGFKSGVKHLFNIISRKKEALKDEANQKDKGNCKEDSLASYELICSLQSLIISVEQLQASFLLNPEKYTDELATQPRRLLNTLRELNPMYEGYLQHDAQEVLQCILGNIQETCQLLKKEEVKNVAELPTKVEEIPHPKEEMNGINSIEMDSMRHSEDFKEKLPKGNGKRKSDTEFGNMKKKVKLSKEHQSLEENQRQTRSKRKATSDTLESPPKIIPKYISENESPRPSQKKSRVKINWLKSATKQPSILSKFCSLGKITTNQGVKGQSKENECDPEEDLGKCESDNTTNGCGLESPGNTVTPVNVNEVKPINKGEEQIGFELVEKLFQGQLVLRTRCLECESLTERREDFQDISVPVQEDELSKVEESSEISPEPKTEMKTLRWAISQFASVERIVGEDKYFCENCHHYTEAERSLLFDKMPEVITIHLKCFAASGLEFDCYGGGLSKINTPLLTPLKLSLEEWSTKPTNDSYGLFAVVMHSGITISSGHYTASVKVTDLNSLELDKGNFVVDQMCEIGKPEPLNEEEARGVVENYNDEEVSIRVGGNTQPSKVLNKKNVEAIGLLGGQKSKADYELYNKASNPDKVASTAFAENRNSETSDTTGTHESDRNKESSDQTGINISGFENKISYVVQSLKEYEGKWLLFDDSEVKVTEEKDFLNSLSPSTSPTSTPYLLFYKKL
Chain of Galactokinase (Homo sapiens) (P51570 whole entry, looked up): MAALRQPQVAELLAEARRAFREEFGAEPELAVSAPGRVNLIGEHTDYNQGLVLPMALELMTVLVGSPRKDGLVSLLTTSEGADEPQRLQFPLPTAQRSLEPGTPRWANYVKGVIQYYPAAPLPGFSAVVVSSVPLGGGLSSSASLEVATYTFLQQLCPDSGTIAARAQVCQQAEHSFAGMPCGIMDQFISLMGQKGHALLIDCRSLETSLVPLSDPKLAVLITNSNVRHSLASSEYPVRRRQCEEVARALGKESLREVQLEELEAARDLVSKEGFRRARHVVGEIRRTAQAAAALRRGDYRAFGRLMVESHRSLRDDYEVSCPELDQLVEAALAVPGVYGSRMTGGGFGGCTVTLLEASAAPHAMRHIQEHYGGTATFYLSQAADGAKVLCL
Chain of Peptidyl-prolyl cis-trans isomerase NIMA-interacting 1 (Homo sapiens) (Q13526 whole entry, looked up): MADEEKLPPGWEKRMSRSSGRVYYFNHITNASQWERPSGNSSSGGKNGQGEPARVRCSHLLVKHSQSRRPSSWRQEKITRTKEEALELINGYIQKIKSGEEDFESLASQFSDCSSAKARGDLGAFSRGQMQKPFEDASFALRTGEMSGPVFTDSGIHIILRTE
Chain of phosphoglycerate mutase (Leishmania major) (Q4Q090 1-553): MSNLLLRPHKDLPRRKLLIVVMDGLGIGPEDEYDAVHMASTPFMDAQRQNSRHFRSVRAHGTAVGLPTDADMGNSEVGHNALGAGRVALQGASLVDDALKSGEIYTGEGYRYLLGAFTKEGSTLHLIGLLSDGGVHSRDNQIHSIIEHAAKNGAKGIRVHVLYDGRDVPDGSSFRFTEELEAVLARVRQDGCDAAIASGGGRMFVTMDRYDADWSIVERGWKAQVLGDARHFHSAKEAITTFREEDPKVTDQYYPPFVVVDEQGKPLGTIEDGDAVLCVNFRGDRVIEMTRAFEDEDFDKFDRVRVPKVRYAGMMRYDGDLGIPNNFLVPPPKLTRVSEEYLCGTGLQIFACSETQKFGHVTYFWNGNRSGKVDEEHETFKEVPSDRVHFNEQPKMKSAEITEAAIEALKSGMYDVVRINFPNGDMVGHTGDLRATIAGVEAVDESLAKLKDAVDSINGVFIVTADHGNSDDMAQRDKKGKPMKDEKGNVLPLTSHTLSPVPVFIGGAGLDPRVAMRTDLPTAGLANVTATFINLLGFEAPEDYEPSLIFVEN

In the case of `S=C(S)OC1CC2CC1C1CCCC21` (stereo not drawn), the result in experiment [1] was inactive. The Potency entry in experiment [2], in experiment [3], in experiment [4], in experiment [5], in experiment [6] and in [7] was “inactive” throughout. In addition, in [8], the Potency result was “inactive”.

Turning to `COc1ccccc1CNCCCCCCNCCCCCCCCNCCCCCCNCc1ccccc1OC`, in [1], the compound was classed as inactive. The Potency result in [2], in experiment [3], in experiment [4], in experiment [5], in experiment [6] and in [7] was “inactive” in each case.

`NO`: the compound was classed as inactive in experiment [1]. Besides, the Potency result in experiment [2], in [3], in [4], in experiment [5], in experiment [6] and in experiment [7] was “inactive” throughout. Besides, the Potency entry in experiment [8] was “inactive”.

For `Oc1cc(O)cc(/C=C/c2ccc(O)c(O)c2)c1`, the result in experiment [1] was inactive. Moreover, the Potency entry in [2], in experiment [3], in experiment [4], in experiment [6] and in [7] was “inactive” each time. Besides, in experiment [5], the Potency is 23.9 µM (active).

For `CC(=O)N[C@H](C(=O)O)C(C)(C)SN=O`, the call in experiment [1] was inactive. Further, the Potency result in experiment [2], in experiment [3], in experiment [4], in experiment [5], in experiment [6] and in [7] was “inactive” throughout. Moreover, the Potency entry in [8] was “inactive”.

With `COc1cc(C(O)CO)ccc1OS(=O)(=O)O` (stereo not drawn), the call in experiment [1] was inactive. For the same compound, the Potency result in experiment [2], in [3], in experiment [4], in experiment [5], in experiment [6] and in experiment [7] was “inactive” in each case. For the same compound, the Potency entry in [8] and in experiment [9] was “inactive” in each case.

Consider `CN(C)c1nc(N)c(C(=O)N=C(N)N)nc1Cl`, for which, in [1], the result was inactive. The Potency result in [2], in experiment [3], in experiment [4], in experiment [5], in experiment [6] and in [7] was “inactive” throughout. Further, in [8], the Potency entry was “inactive”.

Turning to `NCCSSCCN`, the result in experiment [1] was inactive. Besides, the Potency entry in [2], in experiment [3], in experiment [4], in experiment [5], in experiment [6] and in experiment [7] was “inactive” throughout. Moreover, the Potency result in experiment [8] and in experiment [9] was “inactive” throughout.

`O=S(=O)(c1cccc2c(I)cccc12)N1CCCNCC1`: in [1], the outcome was inactive. Further, the Potency result in experiment [2], in experiment [3], in [4], in [5], in [6] and in experiment [7] was “inactive” throughout. Further, the Potency in experiment [9] is 12.6 µM (active).

For the compound `Brc1c(Br)c(Br)c2n[nH]nc2c1Br`, in experiment [1], the result was inactive. The Potency result in experiment [2], in [3], in experiment [4], in experiment [5], in [6] and in [8] was “inactive” each time.

On to `O=C(O)CC[C@@H](C(=O)O)N1C(=O)c2ccccc2C1=O`, for which the compound was classed as inactive in experiment [1]. In addition, the Potency entry in experiment [2], in [3], in experiment [4], in experiment [5], in experiment [6] and in experiment [7] was “inactive” throughout. Moreover, the Potency result in [8] and in experiment [9] was “inactive” each time.

On to `CN(C)c1nc2c(Br)c(Br)c(Br)c(Br)c2[nH]1`, for which the compound was called inactive in [1]. Moreover, the Potency result in experiment [2], in [3], in [4], in experiment [5], in experiment [6] and in [7] was “inactive” throughout. For the same compound, the Potency result in experiment [8] and in experiment [9] was “inactive” in each case.

For the compound `CCCCC/C=C\CC(O)/C=C/c1cccc(CC(O)CCCCO)n1` (stereo not drawn), the compound was called inactive in [1]. In addition, the Potency entry in [2], in experiment [3], in experiment [4], in experiment [5], in experiment [6] and in [8] was “inactive” throughout.

For `CN(C)C(N)=NCCC[C@H](N)C(=O)O`, the compound was classed as inactive in [1]. Further, the Potency result in experiment [2], in experiment [3], in [4], in [5], in experiment [6] and in [7] was “inactive” throughout. Moreover, the Potency entry in experiment [8] and in experiment [9] was “inactive” each time.

Turning to `Cc1ccccc1CNc1ncnc2c1ncn2C1OC(CO)C(O)C1O` (stereo not drawn), the call in experiment [1] was inactive. Further, the Potency entry in experiment [2], in experiment [3], in experiment [4], in experiment [5], in experiment [6] and in [7] was “inactive” in each case. Besides, the Potency result in [8] and in [9] was “inactive” each time.

`CN1CCC[C@H]1c1cccnc1`: the compound was called inactive in experiment [1]. Besides, the Potency entry in experiment [2], in experiment [3], in [4], in experiment [5], in [6] and in experiment [7] was “inactive” each time. The Potency result in [8], in experiment [9] and in [10] was “inactive” each time.

For the compound `CC(COc1ccc(/C=C/c2ccccc2)cc1)[N+](C)(C)C` (stereo not drawn), the call in experiment [1] was inactive. Besides, the Potency entry in experiment [2], in experiment [3], in [4], in [5], in [6] and in [7] was “inactive” throughout. For the same compound, the Potency result in experiment [8] and in experiment [9] was “inactive” each time.

Turning to `Cc1cc(NC(=O)Nc2ccc3c(ccn3C)c2)sn1`, the compound was called inactive in [1]. The Potency entry in experiment [2], in experiment [3], in experiment [4], in experiment [5], in [6] and in experiment [7] was “inactive” throughout. Also, the Potency result in experiment [9] and in experiment [10] was “inactive” in each case.

`O=C(O)c1cc(=O)c2ccccc2[nH]1`: in experiment [1], the call was inactive. Further, the Potency result in experiment [2], in [3], in experiment [4], in experiment [5], in experiment [6] and in [7] was “inactive” throughout. Further, the Potency result in experiment [8], in experiment [9] and in experiment [10] was “inactive” in each case.

On to `NC(=O)C(=O)O`, for which, in experiment [1], the result was inactive. The Potency result in [2], in experiment [3], in experiment [4], in [5], in experiment [6] and in experiment [7] was “inactive” each time. Besides, the Potency result in experiment [8] and in [9] was “inactive” throughout.

`Clc1ccc(N2CCN(Cc3c[nH]c4ncccc34)CC2)cc1`: the result in experiment [1] was inactive. The Potency result in experiment [2], in experiment [3], in experiment [4], in [5], in experiment [6] and in experiment [8] was “inactive” each time. For the same compound, the Potency entry in experiment [10] is “inactive”. Besides, the Potency in experiment [7] was 50.1 µM (active).

Take `COc1cccc(OC)c1OCCNCC1COc2ccccc2O1` (stereo not drawn): in experiment [1], the call was inactive. In addition, the Potency entry in experiment [2], in [3], in experiment [4], in experiment [5], in [6] and in experiment [7] was “inactive” throughout. Moreover, the Potency entry in [8] and in experiment [9] was “inactive” each time.

`NC(CCCP(=O)(O)O)C(=O)O` (stereo not drawn): in experiment [1], the call was inactive. Also, the Potency result in [2], in experiment [3], in [4], in [5], in experiment [6] and in [8] was “inactive” each time.

Consider `C[C@@H](CN1CCC(Cc2ccccc2)CC1)[C@@H](O)c1ccc(O)cc1`, for which the compound was called inactive in experiment [1]. The Potency result in [2], in [3], in [4], in experiment [5], in experiment [6] and in experiment [7] was “inactive” throughout. For the same compound, the Potency result in [8], in experiment [9] and in experiment [10] was “inactive” in each case.

For `O=C(O)CCCC[C@@H]1CCSS1`, the compound was classed as inactive in experiment [1]. Also, the Potency result in experiment [2], in experiment [3], in experiment [4], in experiment [5], in experiment [6] and in [7] was “inactive” throughout. The Potency entry in experiment [8] and in experiment [9] was “inactive” each time.
